# According to PubChem BioAssay (NCATS):
# “And” between values parts separate entries of the source, which are not always exact repeats. Equal values may be shown once. Inconclusive results are not listed. Unmarked numbers belong to inactive results. The source made the active and inactive calls. The call rests on the fitted dose curve; in most records, active means well fitted inhibition curve with a large enough effect; inconclusive means small, poorly fitted or top-dose-only effect; inactive means flat fitted curve, though single readings scatter.
# How the values were obtained:
# [1] = test system: CRL-7250; assay: Cytotoxic Profiling of Annotated Libraries Using Quantitative High-Throughput Screening (AID 1296008); conditions: Five cell lines viability, CellTiter-Glo ATP luminescence, 48-72 h; max response: active compounds read low; further: potency means the concentration at half of the fitted maximal effect; on max response: on the % scale 0 is the no-effect control and ±100 the full control effect
# In short: (§1)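 Cells exposed to compounds for 48 or 72 hr at 37 degrees Celsius. Viability read as ATP-coupled luminescence with CellTiter-Glo after 10 min at room temperature.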
# [2] = test system: HaCat; assay: as above; conditions: Five cell lines viability, CellTiter-Glo ATP luminescence, 48-72 h; max response: active compounds read low
# In short: as §1
# [3] = test system: NIH3T3; assay: as above; conditions: Five cell lines viability, CellTiter-Glo ATP luminescence, 48-72 h; max response: active compounds read low
# In short: as §1
# [4] = test system: HACAT; assay: qHTS assay to identify novel small-molecules to repurpose for Merkel cell carcinoma treatment (AID 1296009); conditions: MCC and control cell lines, CellTiter-Glo viability, 72 h; at 44.8 µM (top of the series) unless noted
# In short: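 Cells were treated for 72 hr at 37 degree celsius with compounds in 8- or 11-point dose response. Viability was read by CellTiter-Glo luminescence, normalized to no-cell (cytotoxicity) and DMSO controls.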
# [5] = test system: KB-3-1; assay: Cytotoxic Profiling of Annotated Libraries Using Quantitative High-Throughput Screening (AID 1296008); conditions: Five cell lines viability, CellTiter-Glo ATP luminescence, 48-72 h; max response: active compounds read low; further: potency means the concentration at half of the fitted maximal effect; on max response: on the % scale 0 is the no-effect control and ±100 the full control effect
# In short: as §1
# Further: nearly all actives have a fitted effect of over 60% in size.
compound,measurement,setting,value
Cc1noc(C)c1-c1cc(O)cc(C(O)c2ccccc2)c1 (stereo not drawn),Potency,[1],7.31 µM (active)
same,max response,[2],-28.1%
same,Potency,[3],10.3 µM (active)
CC1(C)CC[C@]2(C(=O)O)CC[C@]3(C)C(=CCC4[C@@]5(C)C[C@@H](O)[C@H](O)[C@@](C)(CO)C5CC[C@]43C)[C@@H]2[C@@H]1O (stereo partly drawn),max response,[1],2.24%
same,max response,[2],-17.5%
same,max response,[3],4.68%
CCc1cc2c(cc1CC)CC(NCC(O)c1ccc(O)c3[nH]c(=O)ccc13)C2 (stereo not drawn),outcome,[1],inactive
same,max response,[2],2.19%
same,max response,[3],2.82%
CC(F)(F)CN1CCOc2c(nn(-c3ccccc3Cl)c2-c2ccc(Cl)cc2)C1=O,outcome,[1],inactive
same,max response,[2],-16.2%
same,max response,[3],-14.8%
O=C(NCCCN1CCOCC1)c1cnn2c(-c3ccccc3)cc(-c3ccccc3)nc12,max response,[1],-7.62%
same,max response,[2],-15.4%
same,max response,[3],-12.1%
CC(=O)Nc1nc(C)c(-c2nc(N3CCCC(O)C3)no2)s1 (stereo not drawn),Potency,[1],8.2 µM (active)
same,Potency,[2],4.11 µM (active)
same,Potency,[3],18.4 µM (active)
Cc1c(Cl)cccc1S(=O)(=O)Nc1nc(NCCc2ccccc2)nc2c1CN(Cc1ccccc1)CC2,max response,[1],4.69%
same,outcome,[2],inactive
same,outcome,[3],inactive
same,outcome,[4],inactive
COc1cc(C(C)C)c(Oc2cnc(N)nc2N)cc1I,max response,[1],-1.85%
same,max response,[2],-19.2%
same,max response,[3],-1.33%
COC(=O)c1cc(Br)cnc1N1CCC(NC2CCCCC2)C(O)C1 (stereo not drawn),outcome,[1],inactive
same,max response,[2],-7.79%
same,outcome,[3],inactive
CO[C@H]1[C@@H](O)[C@H](O[C@H]2CC[C@@]3(C)C(CCC4C3CC[C@]35COC6(COC(=O)C6)C3CCC45O)C2)O[C@@H](C)[C@@H]1OC1OC(CO)C(OC2OC(CO)C(O)C(O)C2O)C(O)C1O (stereo partly drawn),Potency,[1],3.48 µM (active)
same,max response,[2],-26.8%
same,outcome,[3],inactive
COC(=O)C[C@H]1[C@]2(C)C3=C(C)[C@H](c4ccoc4)C[C@H]3O[C@@H]2[C@H](O)C2[C@](C)(C(=O)OC)C=CC(=O)[C@@]21C (stereo partly drawn),max response,[1],-6.81%
same,max response,[2],-7.74%
same,max response,[3],3.36%
Clc1ccc(Cn2c(Cc3ccccc3)nc3ccccc32)cc1,max response,[1],-7.75%
same,outcome,[2],inactive
same,max response,[3],-0.247%
same,outcome,[4],inactive
CCc1cccc(CC)c1-n1c(C=C(C)C)c(C(=O)N2CCNCC2)cc(-c2nc(-c3ccc(C(F)(F)F)cc3)cs2)c1=O,outcome,[1],inactive
same,max response,[2],-5.33%
same,max response,[3],-4.22%
O=C(NNc1nc2cc(F)ccc2n2cccc12)c1cnccn1,Potency,[1],1.3 µM (active)
same,Potency,[2],3.26 µM (active)
same,Potency,[3],4.11 µM (active)
O=C(Nc1ccccc1)c1ccc(Nc2nnc(-c3ccc(O)cc3)c3ccccc23)cc1,max response,[1],-21.4%
same,max response,[2],-7.55%
same,max response,[3],-26.5%
CCCn1ncc(CN2CCCC(C(=O)c3cccc(OC(C)C)c3)C2)c1C (stereo not drawn),max response,[1],-26.8%
same,max response,[2],4.33%
same,max response,[3],-15.4%
COc1cc(O)c2c(c1)/C=C/C[C@H](O)[C@H](O)C(=O)/C=C\C[C@H](C)OC2=O,Potency,[1],16.4 µM (active)
same,Potency,[2],9.2 µM (active)
same,Potency,[3],5.8 µM (active)
C[C@@H](Nc1ncnc2[nH]c(-c3ccc(O)cc3)cc12)c1ccccc1,max response,[1],-9.15%
same,Potency,[2],0.82 µM (active)
same,Potency,[3],14.6 µM (active)
Cc1c(OCc2cccc(-c3ccc(C(=O)O)cc3)c2)cc2c(c1C)C(=O)C(C1CCCC1)C2 (stereo not drawn),max response,[1],3.68%
same,max response,[2],-12%
same,max response,[3],-4.46%
N#CC(CCCN1CCN(/N=C/c2cccnc2)CC1)(c1ccccc1)c1ccccc1,max response,[1],-20.5%
same,max response,[2],-26.9%
same,max response,[3],-25.1%
CNC(=O)c1cc(Oc2ccc(NC(=O)c3cccc(C(F)(F)F)c3)cc2)ccn1,max response,[1],-16.9%
same,max response,[2],-5.26%
same,max response,[3],-24.9%
O=C(NS(=O)(=O)c1ccc(Br)s1)c1ccc(Cl)cc1Cl,max response,[1],-22.3%
same,max response,[2],3.71%
same,max response,[3],-6.08%
O=C1c2ccc(Nc3ccc(F)cc3F)cc2CCc2ccc(OCC(O)CO)cc21 (stereo not drawn),max response,[1],-2.8%
same,max response,[2],0.902%
same,max response,[3],-2.95%
NC(N)=NC(=O)c1cnn(-c2cccc3ncccc23)c1C1CC1,max response,[1],-23.8%
same,max response,[2],-2.12%
same,max response,[3],-11.3%
CC(=O)Nc1cccc(Nc2ncnc(N3CCC(OCc4ccc(OC(F)(F)F)cc4)CC3)n2)c1C,Potency,[1],13 µM (active)
same,max response,[2],-26.7%
same,max response,[3],-3.89%
O=C(COc1ccc2ccccc2c1Br)Nc1cccnc1,max response,[1],-18.6%
same,outcome,[2],inactive
same,max response,[3],-5.04%
same,outcome,[4],inactive
Cc1nc(Nc2ccc(F)cc2)nc(N2CCc3ccccc3C2C)c1C (stereo not drawn),max response,[1],-9.52%
same,outcome,[2],inactive
same,max response,[3],-20.5%
same,outcome,[4],inactive
CC(C)(O)C1CC(=O)C2(C)C(CCC3(C)C(c4ccoc4)OC(=O)C4OC432)C12CCC(=O)OC2 (stereo not drawn),max response,[1],-9.62%
same,outcome,[2],inactive
same,outcome,[3],inactive
same,outcome,[4],inactive [at 17.4 µM]
CC(C)C[C@@H](C(=O)N[C@@H](Cc1ccc(OCc2ccccc2)cc1)C(=O)NC(C)(C)C)N(C)Cc1ccc(C(C)(C)C)cc1,max response,[1],-7.62%
same,outcome,[2],inactive
same,max response,[3],-5.54%
same,outcome,[4],inactive
C=C1/C(=C/C=C2\CCC[C@]3(C)[C@@H]([C@H](C)/C=C/[C@@H](C)C(C)C)CC[C@@H]23)C[C@@H](O)C[C@@H]1O,max response,[1],1.9%
same,outcome,[2],inactive; activator
same,Potency,[3],0.326 µM (active)
same,outcome,[4],inactive; activator
N#Cc1ccc(N2N=C3c4ccc(C(=O)O)cc4CC[C@@H]3[C@@H]2C2CCCC2)cc1Cl,max response,[1],1.36%
same,outcome,[2],inactive
same,max response,[3],-3.29%
same,outcome,[4],inactive
Cc1onc(-c2ccccc2)c1C(=O)N1CCN(c2ccc([N+](=O)[O-])cc2Cl)CC1,max response,[1],-3.78%
same,outcome,[2],inactive
same,max response,[3],4.81%
same,outcome,[4],inactive
O=C(c1c(F)ccc(NS(=O)(=O)N2CC[C@@H](F)C2)c1F)c1c[nH]c2ncc(-c3cnc(C4CC4)nc3)cc12,Potency,[1],23.1 µM (active)
same,max response,[5],-23.7%
CNc1nc(NCc2ccc(NS(C)(=O)=O)cc2Cl)cc(-c2ccccn2)n1,Potency,[1],20.6 µM (active)
same,outcome,[2],inactive
same,max response,[3],-15.9%
same,outcome,[4],inactive
O=C(NO)c1ccc(CC(=O)N(CCO)c2ccccc2)cc1,max response,[1],0.727%
same,outcome,[2],inactive
same,max response,[3],-4.33%
same,outcome,[4],inactive
CCN1C(C)(C)CC(Oc2ccc(C(=O)Nc3ccc(NC(=O)Nc4cc(C(C)(C)C)on4)cc3)nc2)CC1(C)C,max response,[1],-1.6%
same,outcome,[2],inactive
same,outcome,[3],inactive
same,outcome,[4],inactive
CC(C)=CCC/C(C)=C/COCC1OC(n2ccc(=O)[nH]c2=O)C(O)C1O (stereo not drawn),max response,[1],-3.59%
same,max response,[5],7.71%
COc1ccnc(CS(=O)c2nc3cc(OC(F)F)ccc3[nH]2)c1OC (stereo not drawn),max response,[1],-13.2%
same,max response,[5],-2.25% and -1.6%
CN(C)C(CCOc1cccc2ccccc12)c1ccccc1 (stereo not drawn),max response,[1],-16.3%
same,outcome,[2],inactive
same,outcome,[3],inactive
same,outcome,[4],inactive
CN(C)C(=O)C(=O)c1cn(C)c2cc(Cl)c(C(=O)N3CCC(Cc4ccc(F)cc4)CC3)cc12,max response,[1],-5.29%
same,outcome,[2],inactive
same,max response,[3],1.98%
same,outcome,[4],inactive
CC(C)=CCC[C@](C)(O[C@@H]1O[C@H](CO[C@@H]2OC[C@@H](O)[C@H](O)[C@H]2O)[C@@H](O)[C@H](O)[C@H]1O)[C@H]1CC[C@]2(C)[C@@H]1[C@H](O)C[C@@H]1[C@@]3(C)CC[C@H](O[C@@H]4O[C@H](CO)[C@@H](O)[C@H](O)[C@H]4O)C(C)(C)[C@@H]3CC[C@]12C,max response,[1],-26.7%
same,max response,[5],5.08%
O[C@@](Cc1ncc(CC2(C(F)(F)F)CC2)[nH]1)(c1ccc(-n2cccn2)cc1)C(F)(F)F,outcome,[1],inactive
same,outcome,[2],inactive
same,max response,[3],-24.1%
same,outcome,[4],inactive
COC(=O)CC(O)CC(O)/C=C/c1c(C)ccc2c1C(OC(C)=O)CC(C)C2 (stereo not drawn),Potency,[1],4.04 µM (active)
same,outcome,[2],inactive
same,outcome,[3],inactive
same,outcome,[4],inactive
O=C(Nc1ccc(Cl)cc1)Nc1cccc(-c2cccc(N3CCCC3)n2)c1,max response,[1],-4.95%
same,outcome,[2],inactive
same,max response,[3],1.43%
same,outcome,[4],inactive
CC(C)(O)c1ccn2c(-c3ccc(F)c(-c4ccc(F)cc4C#N)c3)cnc2c1F,max response,[1],-19.9%
same,outcome,[2],inactive
same,max response,[3],-2.51%
same,outcome,[4],inactive
Cc1cc(C(=O)Cn2cc(C#N)ccc2=O)c(C)n1Cc1ccccc1,max response,[1],-5.73%
same,outcome,[2],inactive
same,outcome,[3],inactive
same,outcome,[4],inactive
COc1ccc(CCCN2CCC(COC(c3ccccc3)c3ccccc3)CC2)cc1,max response,[1],-2.98%
same,max response,[5],-17.2%
Cc1cc(C)cc(-c2cnc3cc(Cl)c(-c4cccc(O)c4)cc3c2OCCCN)c1,max response,[1],3.3%
same,outcome,[2],inactive
same,max response,[3],-0.922%
same,outcome,[4],inactive
CCC(C)C(=O)O[C@H]1[C@H](O)[C@@]2(COC(C)=O)C(CC1(C)C)C1=CCC3[C@@]4(C)CC[C@H](O[C@@H]5O[C@H](C(=O)O)[C@@H](O)[C@H](O)[C@H]5O)[C@@](C)(CO)C4CC[C@@]3(C)[C@]1(C)C[C@@H]2O (stereo partly drawn),max response,[1],4.21%
same,outcome,[2],inactive
same,max response,[3],2.07%
same,outcome,[4],inactive [at 9.27 µM]
COc1cc2c(cc1-c1c(C)noc1C)ncc1[nH]c(=O)n(C(C)c3ccccn3)c12 (stereo not drawn),Potency,[1],5.8 µM (active)
same,outcome,[2],inactive
same,Potency,[3],7.31 µM (active)
same,outcome,[4],inactive
Cn1ncc2cc(-c3cnc(N)c(Cl)c3N3CCC4(CCNC4=O)CC3)ccc21,outcome,[1],inactive
same,outcome,[5],inactive
O=C(NCc1nc2ccccc2c(=O)n1-c1ccc(F)cc1)Nc1ccc(Cl)c(C(F)(F)F)c1,outcome,[1],inactive
same,outcome,[2],inactive
same,max response,[3],-1.1%
same,outcome,[4],inactive
